Inconclusive results are not listed. Unmarked numbers belong to inactive results. Active and inactive are the calls of the source. Calls follow the shape of the full dose curve.
Assay: qHTS assay to identify small molecule agonists of the progesterone receptor (PR) signaling pathway - cell viability counter screen (AID 1346799); also: nearly all actives have a fitted effect of over 45% in size
Details: PR-UAS-bla HEK293T viability, CellTiter-Glo luminescence, 16 h; series mostly up to 92.4 µM; activity change, negative = cytotoxicity: at the top concentration
Description: National Center for Advancing Translational Sciences [NCATS]
NIH Chemical Genomics Center [NCGC]
U.S. Environmental Protection Agency [EPA]
National Institutes of Environmental Health Sciences [NIEHS]
National Toxicology Program [NTP]
U.S. Food and Drug Administration [FDA]
Progesterone receptor (PR), a nuclear hormone receptor, plays an important role in development, metabolic homeostasis and reproduction. It is activated by the steroid hormone progesterone. Endocrine disrupting chemicals (EDCs) and their interactions with steroid hormone receptors like PR causes disruption of normal endocrine function. To identify the compounds that stimulate PR signaling, a PR-UAS-bla GripTite cell line i.e. PR-UAS-bla HEK293T (Invitrogen, Carlsbad, CA, USA) containing a beta-lactamase reporter gene under the control of an UAS response element was used to screen Tox21 10K compound library. The cytotoxicity of the Tox21 compound library against the PR-bla cell line was tested in parallel by measuring the cell viability using CellTiter-Glo assay in the same wells.
Tox21 Assay Protocol Summary:
PR-UAS-bla HEK293T cells were dispensed at 3,000 cells/5 uL of assay medium containing 2% charcoal stripped FBS per well into black wall/clear-bottom 1536-well plates using a Multidrop Combi (ThermoFisher Scientific, Waltham, MA) dispenser. After the assay plates were incubated at a 37C and 5% CO2 for 6 hr, 23 nL of compounds dissolved in DMSO, positive controls or DMSO only was transferred to the assay plate by a Pintool station (Kalypsys, San Diego, CA). The plates were incubated at 37C and 5% CO2 for 16 hr. Then 1 uL of LiveBLAzer B/G FRET substrate was added using a Flying Reagent Dispenser (FRD, Aurora Discovery, San Diego, CA), the plates were incubated at room temperature for 2 hours, and fluorescence intensity was measured by an Envision plate reader (PerkinElmer, Shelton, CT). For cell viability readout that measures cytotoxicity, 4 uL/well of CellTiter-Glo reagent was added into the assay plates using a FRD. After 30 min incubation at room temperature, the luminescence intensity in the plates was measured using a ViewLux (PerkinElmer) plate reader.
% is scaled to controls: 0 for no effect and ±100 for the full control effect; potency is read from the fitted curve at half-maximal effect.

SMILES	activity change, negative = cytotoxicity	Potency
Cl/C=C\C[N+]12CN3CN(CN(C3)C1)C2	-1.88%	
C=CC(=O)OC	-0.508%	
CC(=O)[C@H]1CC[C@H]2[C@@H]3CC[C@H]4C[C@](C)(O)CC[C@]4(C)[C@H]3CC[C@]12C	-2.23% [at 42.5 µM]	
N#Cc1ccc(Cl)cc1	0.963%	
CCCCCCC#N	-3.92%	
CC(O)(CS(=O)(=O)c1ccc(F)cc1)C(=O)Nc1ccc(C#N)c(C(F)(F)F)c1 (stereo not given)	-18.5% [at 42.5 µM]	
Clc1ccc(C(OCCN2CCCCC2)c2ccccc2)cc1 (stereo not given)	-15% [at 42.5 µM]	
O=Cc1ccc(Cl)cc1Cl	19.7%	
COP(=S)(OC)Oc1ccc([N+](=O)[O-])cc1Cl	9.25%	
NNC(=O)c1cccnc1	-19.3%	
C=CC(=O)OC(C)(C)C	-26.8%	
O=[N+]([O-])c1ccccc1CCl	5.51%	
CCOP(=S)(OCC)SCSCC	-1.32%	
CO[C@@H]1[C@H](OC(=O)NC(=O)CCl)CC[C@]2(CO2)[C@H]1[C@@]1(C)O[C@@H]1CC=C(C)C	-29% [at 19 µM]	
c1cc2ccc3cccc4ccc(c1)c2c34		28.6 µM (active)
NCC(CC(=O)O)c1ccc(Cl)cc1 (stereo not given)	0.204% [at 0.349 µM]	
ClCc1ccccc1	-0.567%	
Brc1ccc(Oc2ccccc2)cc1	54.6%	
c1ccc(CN2CCNCC2)cc1	2.69% [at 240 µM]	
CC(C)=CCOc1c2occc2cc2ccc(=O)oc12	3.01% [at 42.5 µM]	

SMILES	activity change, negative = cytotoxicity	Potency
C=COC(C)=O	-15.1%	
COc1nn(C(=O)NS(=O)(=O)c2ccccc2OC(F)(F)F)c(=O)n1C	3.94%	
CC(=O)NC1CCSC1=O (stereo not given)	4.5% [at 42.5 µM]	
Cc1cc(=O)[nH]o1	-8.49%	
CC(C)O.CC(C)O.OCCN(CCO)CCO.OCCN(CCO)CCO.[Ti]	-2.64%	
C=CCC1([C@H](C)CCC)C(=O)NC(=O)NC1=O	0.629%	
CC1Sc2c(C(=O)O)c(=O)c3cc(F)c(N4CCNCC4)cc3n21 (stereo not given)	1.86% [at 42.5 µM]	
NC(=O)C(Cl)(Cl)Cl	5.56%	
CC(=O)C(C)(C)C	13%	
c1ccoc1	13.9%	
Cc1ccc(N)cc1C	-12%	
COc1c(C(C)(C)C)cc([N+](=O)[O-])c(C)c1[N+](=O)[O-]	-0.895%	
O=C(O)CC(Cl)C(=O)O (stereo not given)	-19.1%	
Clc1cc(Cl)c(Cl)c(Cl)c1	-2.85%	
O=NN1CCNCC1	-0.853%	
CCOc1nc(F)cc2nc(S(=O)(=O)Nc3c(Cl)cccc3Cl)nn12	0.0062%	
N#CCc1ccccc1	-2.14%	
BrCCCCBr	-2.71%	
CS/C(C)=N/OC(=O)N(C)SN(C)C(=O)O/N=C(\C)SC	0.509%	
O=[N+]([O-])c1cc(C(F)(F)F)cc([N+](=O)[O-])c1Cl		13.7 µM (active)

Source: PubChem BioAssay (Tox21)
